We go through 15 sequences from PMC8384837, “Expanding the binding specificity for RNA recognition by a PUF domain”.

Assay in all cases: yeast three-hybrid, YBZ-1, SC-Leu-His + 0.5 mM 3-AT, 4 days
Common to all, as to details: tags: N-Gal4 AD-HA kept; label: inside an RPR1-promoter hybrid RNA with tandem MS2 sites; ssRNA

Experiment [1] addresses PUM1 PUF domain R1-QVR (Homo sapiens, UniProt Q14671 828-1176, S863Q;R864V;Q867R). In a few lines: (§1)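 Matching RNA elements and Pumilio-1 PUF domain libraries, randomized at the three base-contacting residues of every repeat, were co-expressed from a centromeric plasmid in strain YBZ-1 (LexA–MS2 coat fusion, HIS3 reporter). The repeat regions were PCR-amplified and Illumina-sequenced from cells grown four days on SC-Leu (input) or SC-Leu-His + 0.5 mM 3-AT (selection). The interaction score is the log change in variant frequency from input to selection. It is computed in log2, with a pseudocount of 1 for absent variants.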

Experiment [2] has as its target PUM1 PUF domain R1-NKR (Homo sapiens, UniProt Q14671 828-1176, S863N;R864K;Q867R). Summed up: as §1
The target in experiment [3] is PUM1 PUF domain R1-YSR (Homo sapiens, UniProt Q14671 828-1176, S863Y;R864S;Q867R). Summed up:
as §1

Experiment [4] deals with PUM1 PUF domain R3-SRL (Homo sapiens, UniProt Q14671 828-1176, C935S;Q939L). Summed up: as §1
Experiment [5] addresses PUM1 PUF domain R3-PWH (Homo sapiens, UniProt Q14671 828-1176, C935P;R936W;Q939H). Summed up:
as §1

The target of experiment [6] is PUM1 PUF domain R3-RNE (Homo sapiens, UniProt Q14671 828-1176, C935R;R936N;Q939E). In a few lines:
as §1

Experiment [7] deals with PUM1 PUF domain R3-EFL (Homo sapiens, UniProt Q14671 828-1176, C935E;R936F;Q939L). Summed up: as §1
The target in experiment [8] is PUM1 PUF domain R5-RAK (Homo sapiens, UniProt Q14671 828-1176, C1007R;R1008A;Q1011K). In a few lines:
as §1

Experiment [9] addresses PUM1 PUF domain R5-CQR (Homo sapiens, UniProt Q14671 828-1176, R1008Q;Q1011R). In a few lines: as §1
The target of experiment [10] is PUM1 PUF domain R8-IFR (Homo sapiens, UniProt Q14671 828-1176, N1122I;Y1123F;Q1126R). In a few lines:
as §1

Experiment [11] has as its target PUM1 PUF domain R3-FCS (Homo sapiens, UniProt Q14671 828-1176, C935F;R936C;Q939S). Summed up: as §1
Experiment [12] addresses PUM1 PUF domain R3-IWS (Homo sapiens, UniProt Q14671 828-1176, C935I;R936W;Q939S). Summed up: as §1
In experiment [13] the target is T1, PUM1 PUF domain R6-NHR (Homo sapiens, UniProt Q14671 828-1176, Y1044H;Q1047R).
T1 sequence: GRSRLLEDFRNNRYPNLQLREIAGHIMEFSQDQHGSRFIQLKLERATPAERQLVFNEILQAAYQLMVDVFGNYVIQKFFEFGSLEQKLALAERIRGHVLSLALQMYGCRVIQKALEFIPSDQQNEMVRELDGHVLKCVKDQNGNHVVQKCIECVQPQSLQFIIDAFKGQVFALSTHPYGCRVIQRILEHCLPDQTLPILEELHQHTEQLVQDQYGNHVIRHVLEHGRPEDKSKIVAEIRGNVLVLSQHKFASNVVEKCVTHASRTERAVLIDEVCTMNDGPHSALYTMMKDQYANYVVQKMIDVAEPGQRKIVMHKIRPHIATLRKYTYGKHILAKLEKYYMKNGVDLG
Summed up:
as §1

Experiment [14] concerns the target PUM1 PUF domain R5-RND (Homo sapiens, UniProt Q14671 828-1176, C1007R;R1008N;Q1011D). Summed up:
as §1

Experiment [15] concerns the target PUM1 PUF domain R5-MRR (Homo sapiens, UniProt Q14671 828-1176, C1007M;Q1011R). In a few lines: as §1
The target of experiment [16] is PUM1 PUF domain R4-NRV (Homo sapiens, UniProt Q14671 828-1176, H972R;Q975V). In a few lines: as §1
Experiment [17] concerns the target PUM1 PUF domain R4-WGR (Homo sapiens, UniProt Q14671 828-1176, N971W;H972G;Q975R). Summed up:
as §1

The target in experiment [18] is T2, PUM1 PUF domain R6-VYL (Homo sapiens, UniProt Q14671 828-1176, N1043V;Q1047L).
T2 sequence: T1 sequence with N216V, H217Y, R220L
In a few lines: as §1

For experiment [19], the target named is PUM1 PUF domain R3-CFD (Homo sapiens, UniProt Q14671 828-1176, R936F;Q939D). In a few lines:
as §1

In experiment [20] the target is PUM1 PUF domain R2-LFC (Homo sapiens, UniProt Q14671 828-1176, N899L;Y900F;Q903C). Summed up:
as §1

Where a chain is given by its changes, count along the chain named.

“GGCUAGAACUAGUGGAUCCCCCGGCGCCCGGCGGCUCGAGCCCGGGUAAGUGUAAAUCGUCUGCAUGCCGCCGGGCGCCAUGCCUGCAGGUCGACUCUAGAAAACAUG”: the values for the binding signal in experiment [1], in [2] and in experiment [3] were 3.01 log2 enrichment (interaction score), 3.94 log2 enrichment (interaction score) and 4.84 log2 enrichment (interaction score), respectively.
As to “GGCUAGAACUAGUGGAUCCCCCGGCGCCCGGCGGCUCGAGCCCGGGUAAGUGUAAUUAGUCUGCAUGCCGCCGGGCGCCAUGCCUGCAGGUCGACUCUAGAAAACAUG”, the binding signal in experiment [4] was 1.51 log2 enrichment (interaction score); in [5] it was 4.06 log2 enrichment (interaction score); in [6], 2.81 log2 enrichment (interaction score); in experiment [7], 2.29 log2 enrichment (interaction score).
For “GGCUAGAACUAGUGGAUCCCCCGGCGCCCGGCGGCUCGAGCCCGGGUAAGUGUUAAUAGUCUGCAUGCCGCCGGGCGCCAUGCCUGCAGGUCGACUCUAGAAAACAUG”, the values for the binding signal in [8] and in experiment [9] were 3.4 log2 enrichment (interaction score) and 3.55 log2 enrichment (interaction score), respectively.
With “GGCUAGAACUAGUGGAUCCCCCGGCGCCCGGCGGCUCGAGCCCGGGUAAGUGUAAAUGGUCUGCAUGCCGCCGGGCGCCAUGCCUGCAGGUCGACUCUAGAAAACAUG”, the binding signal in [2] was 1.8 log2 enrichment (interaction score).
Regarding “GGCUAGAACUAGUGGAUCCCCCGGCGCCCGGCGGCUCGAGCCCGGGUAAGCGUAAAUAGUCUGCAUGCCGCCGGGCGCCAUGCCUGCAGGUCGACUCUAGAAAACAUG”, in experiment [10], the binding signal was 4.56 log2 enrichment (interaction score).
Consider “GGCUAGAACUAGUGGAUCCCCCGGCGCCCGGCGGCUCGAGCCCGGGUAAGUGUAAGUAGUCUGCAUGCCGCCGGGCGCCAUGCCUGCAGGUCGACUCUAGAAAACAUG”, for which the binding signal is 5.25 log2 enrichment (interaction score) in experiment [11] and 6.08 log2 enrichment (interaction score) in [12].
Take “GGCUAGAACUAGUGGAUCCCCCGGCGCCCGGCGGCUCGAGCCCGGGUAAGUGCAAAUAGUCUGCAUGCCGCCGGGCGCCAUGCCUGCAGGUCGACUCUAGAAAACAUG”: the binding signal in experiment [13] is 5.94 log2 enrichment (interaction score).
“GGCUAGAACUAGUGGAUCCCCCGGCGCCCGGCGGCUCGAGCCCGGGUAAGUGUCAAUAGUCUGCAUGCCGCCGGGCGCCAUGCCUGCAGGUCGACUCUAGAAAACAUG”: the figures for the binding signal in experiment [14], in experiment [8] and in experiment [15] were 5.27 log2 enrichment (interaction score), 3.03 log2 enrichment (interaction score) and 4.14 log2 enrichment (interaction score), respectively.
Consider “GGCUAGAACUAGUGGAUCCCCCGGCGCCCGGCGGCUCGAGCCCGGGUAAGUGUAAAUAGUCUGCAUGCCGCCGGGCGCCAUGCCUGCAGGUCGACUCUAGAAAACAUG”, for which the binding signal in [16] is 1.46 log2 enrichment (interaction score); in [14] it was 0.31 log2 enrichment (interaction score); in experiment [4], 3.65 log2 enrichment (interaction score); in [17] it was 0.32 log2 enrichment (interaction score); in experiment [18], 0.58 log2 enrichment (interaction score); in [19] it was 3.85 log2 enrichment (interaction score). In addition, the binding signal in [15] was 1.43 log2 enrichment (interaction score); in experiment [7], 5.34 log2 enrichment (interaction score).
With “GGCUAGAACUAGUGGAUCCCCCGGCGCCCGGCGGCUCGAGCCCGGGUAAGUGUAAAAAGUCUGCAUGCCGCCGGGCGCCAUGCCUGCAGGUCGACUCUAGAAAACAUG”, the binding signal in experiment [20] is 3.16 log2 enrichment (interaction score).
In the case of “GGCUAGAACUAGUGGAUCCCCCGGCGCCCGGCGGCUCGAGCCCGGGUAAGUGUACAUAGUCUGCAUGCCGCCGGGCGCCAUGCCUGCAGGUCGACUCUAGAAAACAUG”, the binding signal in experiment [16] was 1.97 log2 enrichment (interaction score); in experiment [17], 3.78 log2 enrichment (interaction score).
Consider “GGCUAGAACUAGUGGAUCCCCCGGCGCCCGGCGGCUCGAGCCCGGGUAAGUGUGAAUAGUCUGCAUGCCGCCGGGCGCCAUGCCUGCAGGUCGACUCUAGAAAACAUG”, for which the binding signal in experiment [9] was 0.8 log2 enrichment (interaction score).
As for “GGCUAGAACUAGUGGAUCCCCCGGCGCCCGGCGGCUCGAGCCCGGGUAAGUGUAUAUAGUCUGCAUGCCGCCGGGCGCCAUGCCUGCAGGUCGACUCUAGAAAACAUG”, the binding signal is 2.52 log2 enrichment (interaction score) in experiment [16] and 3.49 log2 enrichment (interaction score) in [17].
For “GGCUAGAACUAGUGGAUCCCCCGGCGCCCGGCGGCUCGAGCCCGGGUAAGUGAAAAUAGUCUGCAUGCCGCCGGGCGCCAUGCCUGCAGGUCGACUCUAGAAAACAUG”, in experiment [18], the binding signal is 6.07 log2 enrichment (interaction score).
“GGCUAGAACUAGUGGAUCCCCCGGCGCCCGGCGGCUCGAGCCCGGGUAAGUGUAAAUUGUCUGCAUGCCGCCGGGCGCCAUGCCUGCAGGUCGACUCUAGAAAACAUG”: the values for the binding signal in [1] and in [3] were 1.47 log2 enrichment (interaction score) and 5.97 log2 enrichment (interaction score), respectively.
